Rows were chosen to be rich in hits. Some 2.6% of all compounds tested hit in one or more screens of this group.
B2AR arrestin ag – beta-arrestin recruitment by human beta2-adrenergic receptor ligands; HTLA Tango cells, beta-arrestin recruitment, luciferase luminescence, 18 h; Potency, µM (series often up to 46.1 µM), usual class: activators; 44,000 tested, under 10 active; AID 1347077;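 further: potency means the concentration at half of the fitted maximal effect; 0% = DMSO and full agonism = EC100 isoproterenol or metaproterenol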
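Tango cells expressing recombinant beta2-AR and beta-arrestin were treated with compounds (up to 46 microM titration) in DMEM with 1% FBS for 18 hr at 37 degrees C. Beta-arrestin recruitment drove tTA-dependent luciferase, read by luminescence; curves were fitted and classed.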
GPR32 ag – activates human resolvin D1 receptor GPR32. O75388. CHO-K1 GPR32 beta-arrestin PathHunter luminescence, 90 min; zero percent set by DMSO-only wells. activation, % at 76.9 µM. hit rate 2.5% among 48,000. AID 1346428;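 active means activation of at least 60% and not above a set upper limit, about 1 call in 100 departs from these limits; inconclusive means activation of 40% to 60%, or above that upper limit; inactive means activation under 40%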; further: 0% is about no effect
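Readings come from a cell-based beta-arrestin complementation format: CHO-K1 GPR32 stable cells (2,500/well) treated 90 min with compounds, then beta-Gal substrate added for 1 h before chemiluminescence imaging.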
GALC G270D act – raises human GALC G270D mutant activity in cells | hit rate 0.1% among 45,000 | P54803 | 145M-Twi-hGALC-G270D cells, HMU-beta-Gal fluorescence, 48 h | AID 1159614 | Potency, µM (series often up to 57.5 µM), usual class: activators; further: potency means the concentration at half of the fitted maximal effect; 0% is about no effect; nearly all actives have a fitted effect of over 65% in size
Target sequence (P54803 whole entry G286D): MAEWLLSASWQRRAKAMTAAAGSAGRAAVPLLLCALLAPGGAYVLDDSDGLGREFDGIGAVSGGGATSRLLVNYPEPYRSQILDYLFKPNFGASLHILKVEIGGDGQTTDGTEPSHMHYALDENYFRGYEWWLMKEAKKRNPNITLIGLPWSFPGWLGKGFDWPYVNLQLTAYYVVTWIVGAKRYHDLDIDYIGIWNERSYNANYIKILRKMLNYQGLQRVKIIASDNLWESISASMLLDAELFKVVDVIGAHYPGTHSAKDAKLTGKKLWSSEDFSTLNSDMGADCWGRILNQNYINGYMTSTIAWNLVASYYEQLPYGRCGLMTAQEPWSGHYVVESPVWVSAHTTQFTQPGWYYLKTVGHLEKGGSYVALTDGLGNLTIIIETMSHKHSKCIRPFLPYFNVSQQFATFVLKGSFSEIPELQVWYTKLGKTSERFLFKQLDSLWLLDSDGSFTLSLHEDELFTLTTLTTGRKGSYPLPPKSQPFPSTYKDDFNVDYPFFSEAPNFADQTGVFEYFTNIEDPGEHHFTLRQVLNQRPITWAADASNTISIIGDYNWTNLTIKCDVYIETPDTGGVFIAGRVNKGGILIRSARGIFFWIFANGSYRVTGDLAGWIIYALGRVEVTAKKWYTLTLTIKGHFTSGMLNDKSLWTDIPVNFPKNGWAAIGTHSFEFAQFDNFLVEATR
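qHTS, 1536-well; 145M-Twi-hGALC-G270D cells (WT line also made) in DMEM/F12 + 10% FBS; compound incubation on live cells; HMU-β-gal 0.1 mM final, pH 5.2, NaTC; carbonate stop; fluorescence increase = enhanced residual activity.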
GALK inhibitor – GALK (human) enzyme inhibition; recombinant GALK, Kinase-Glo ATP luminescence, 1 h; P51570; AID 1347072; 44,000 tested, under 10 active; Potency, µM (doses to about 57.5 µM), for the others: top-dose activity, negative = inhibition, most hits filed as inhibitors;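 further: plate controls were full GALK reaction for no effect and reaction lacking GALK for full effect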
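Compounds were pinned into ATP buffer, then GALK-galactose mix was added (final 5 nM enzyme, 35 uM ATP, 100 uM galactose, pH 8.0). After 1 h at room temperature, Kinase-Glo Plus was added and luminescence read.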
PTAP-TSG101 blk – inhibitors of HIV-1 PTAP binding to human TSG101, validation | Q99816 | Fluorescence polarization, FITC-PTAP peptide/Tsg101, 20 min | Potency, µM (top dose mostly 115 µM), hits mostly inhibitors | 44,000 tested, under 10 active | AID 1347069; further: potency means the concentration at half of the fitted maximal effect; 0% is about no effect
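Compounds pinned into 10 uM Tsg101 binding domain, then 50 nM FITC-PTAP peptide added in pH 7.5 HEPES buffer; FP read after 20 min, room temperature. Total S+P intensity flags fluorescent compounds; active cut-off <25 µM, efficacy <60%.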
FH mod – Identification of activators of human fumarate hydratase by quantitative high-throughput screening | Fumarate hydratase, mitochondrial (Homo sapiens), P07954 | Potency, µM (series often up to 79.9 µM), for inactives: at the top dose activity change, negative = inhibition, usual class: inhibitors | hit rate 0.22% among 54,000 | FH coupled MDH/diaphorase resazurin fluorescence, 15 min; further: potency means the concentration at half of the fitted maximal effect; on the % scale 0 is the no-effect control and ±100 the full control effect; the screen sought activators but most active calls are inhibition curves; nearly all actives have a fitted effect of over 45% in size
* marks the source's active call; other numbers are inactive results; ! = not active in a repeat; [ ] = dose if it differs, or a comment. Unless noted, the call rests on the fitted dose curve; in most records, active means well fitted curve in the direction sought with a large enough effect; inconclusive means small, poorly fitted or top-dose-only effect, or another doubt; inactive means no such curve, though single readings can be large; an effect the other way counts as inactive or inconclusive.

How did Cc1nn2c(=O)cc(COC(=O)c3ccc(NC(=O)COc4ccc(C)c(C)c4)cc3)nc2s1 do in these assays?
B2AR arrestin ag: inactive; GPR32 ag: 19.5; GALC G270D act: inactive; GALK inhibitor: 0.6%; PTAP-TSG101 blk: inactive; FH mod: -26.4%

Results for Cc1cc(C)c2c(=O)cc(CSc3nnc(-c4ccccc4)n3C)[nH]c2c1 ?
B2AR arrestin ag: inactive; GPR32 ag: 60.7*; GALC G270D act: inactive; GALK inhibitor: 1.3%; PTAP-TSG101 blk: inactive; FH mod: -9.9%

How did N#Cc1c[nH]c2c(C(=O)N3CCN(CCc4ccc(F)cc4)CC3)cccc12 do in these assays?
FH mod: -2.7%

How did Cc1ccccc1NS(=O)(=O)c1ccc2[nH]c3c(c2c1)CCCCC3 do in these assays?
B2AR arrestin ag: inactive; GPR32 ag: 9.7; GALC G270D act: inactive; GALK inhibitor: 0.1%; PTAP-TSG101 blk: inactive; FH mod: -24.9%

How did CCc1c(C)nc2nncn2c1NCc1ccc(Cl)cc1 do in these assays?
B2AR arrestin ag: inactive; GPR32 ag: 65.7*; GALC G270D act: inactive; GALK inhibitor: 0.6%; PTAP-TSG101 blk: inactive; FH mod: -0.6%

How did O=C(NCCO)c1ccc(-c2nnc(Nc3ccc(OC(F)(F)Cl)cc3)c3ccccc23)cc1 do in these assays?
B2AR arrestin ag: inactive; GPR32 ag: 66.2*; GALC G270D act: inactive; GALK inhibitor: 7.0%; PTAP-TSG101 blk: inactive; FH mod: inconclusive

Results for Cc1ccc(C)c(N2CCN(C(=O)CCNS(=O)(=O)c3ccc4c(c3)CCN4C(=O)C3CC3)CC2)c1 ?
B2AR arrestin ag: inactive; GPR32 ag: 48.7; GALC G270D act: inactive; GALK inhibitor: -0.1%; PTAP-TSG101 blk: inactive; FH mod: -9.2%

What do the screens show for `Cc1nn(C)c2c1c(C(F)(F)F)cc(=O)n2CC(=O)Nc1ccc(F)cc1F`?
B2AR arrestin ag: inactive; GPR32 ag: -5.5; GALC G270D act: inactive; GALK inhibitor: 0.7%; PTAP-TSG101 blk: inactive; FH mod: -18.4%

How did CC(=O)O[C@H]1C[C@@H]2[C@]3(CC[C@]4(C)[C@@H](C5(C)CCC(C(C)(C)O)O5)[C@@H](O)C[C@@]24C)C[C@@]32CC[C@H](O[C@@H]3OC[C@@H](O)[C@H](O)[C@H]3O)C(C)(C)[C@H]12 (some centres undefined) do in these assays?
FH mod: -14.3%[20.6 µM]

How did COc1ccc(OC)c(S(=O)(=O)N2CCC(n3c(C)nc4cccnc43)CC2)c1 do in these assays?
B2AR arrestin ag: inactive; GPR32 ag: 64.7*; GALK inhibitor: 0.7%; PTAP-TSG101 blk: inactive

How did CC(C)C(O)(CO)CCO[C@@H]1O[C@H](CO[C@H]2OC[C@](O)(CO)[C@H]2O)[C@@H](O)[C@H](O)[C@H]1O (some centres undefined) do in these assays?
FH mod: 1.6%[53.3 µM]

Results for COc1ccc(-c2cn3nc(N4CCC(C(=O)Nc5ccc(Cl)cc5C)CC4)sc3n2)cc1 ?
B2AR arrestin ag: inactive; GPR32 ag: 1.6; GALC G270D act: inactive; GALK inhibitor: 4.4%; PTAP-TSG101 blk: inactive; FH mod: 2.9%

Results for COC(=O)[C@H](O)[C@H]1C(C)(C)[C@H](OC(=O)C(C)C)[C@@]2(O)C(=O)[C@]1(C)C1CC[C@]3(C)C(CC(=O)O[C@H]3c3ccoc3)[C@]13O[C@@H]32 (some centres undefined) ?
FH mod: -1.4%[20.6 µM]

How did CC(C)c1ccc(CC(=O)N2CCC[C@@H](c3cccc(OC(C)(C)C(=O)O)c3)C2)cc1 do in these assays?
FH mod: 5.2%

Results for Cc1ccc2nc(-c3c[nH]c4ccccc34)c(Nc3ccccc3C)n2c1 ?
B2AR arrestin ag: inactive; GPR32 ag: -8.8; GALC G270D act: inactive; GALK inhibitor: 2.3%; PTAP-TSG101 blk: inactive; FH mod: 2.2%

Results for CCNC(=O)CCC/C=C\C[C@@H]1[C@@H](/C=C/C(O)CCc2ccccc2)[C@@H](O)C[C@@H]1O (some centres undefined) ?
FH mod: 4.3%

How did CCCN(CCC)C(=O)c1cc2c(=O)n3cccc(C)c3nc2s1 do in these assays?
B2AR arrestin ag: inactive; GPR32 ag: 3.7; GALC G270D act: 20µM*; GALK inhibitor: 0.2%; PTAP-TSG101 blk: inactive; FH mod: inconclusive

Results for O=C(CSc1cn(CCNC(=O)c2ccccc2F)c2ccccc12)Nc1ccc(F)cc1 ?
B2AR arrestin ag: inactive; GPR32 ag: 91.1*; GALC G270D act: inactive; GALK inhibitor: 7.0%; PTAP-TSG101 blk: inactive; FH mod: 5.9%

What do the screens show for `CN(C)CCCN1c2ccccc2Sc2ccc(Cl)cc21`?
GPR32 ag: 63.0*!; GALC G270D act: inactive; FH mod: inconclusive

Results for COc1cccc(Nc2nc3cc(C)ccc3nc2NS(=O)(=O)c2ccc(Cl)cc2)c1 ?
B2AR arrestin ag: inactive; GPR32 ag: 29.1; GALC G270D act: inactive; GALK inhibitor: 0.0%; PTAP-TSG101 blk: inactive; FH mod: -5.9%

Results for Cc1nn(C)c2c1c(C(F)(F)F)cc(=O)n2CC(=O)N1CCCCC1C (centres undefined) ?
B2AR arrestin ag: inactive; GPR32 ag: 79.9*; GALC G270D act: inactive; GALK inhibitor: 1.6%; PTAP-TSG101 blk: inactive; FH mod: 3.5%

Results for Cc1ccccc1Nc1c(-c2ccc(Cl)s2)nc2cccc(C)n12 ?
B2AR arrestin ag: inactive; GPR32 ag: 60.8*; GALC G270D act: inactive; GALK inhibitor: 1.4%; PTAP-TSG101 blk: inactive; FH mod: -3.5%

Results for CC(=O)Nc1cccc(NC(=O)Cc2csc(COc3cccc(C)c3)n2)c1 ?
B2AR arrestin ag: inactive; GPR32 ag: 68.9*; GALC G270D act: inactive; GALK inhibitor: 6.2%; PTAP-TSG101 blk: inactive; FH mod: 15.7%

Results for COc1ccc(-c2n[nH]c3c2C(c2ccc(Cl)cc2Cl)NC3=O)cc1 (centres undefined) ?
B2AR arrestin ag: inactive; GPR32 ag: 87.0*; GALC G270D act: inactive; GALK inhibitor: -2.4%; PTAP-TSG101 blk: inactive; FH mod: -28.1%

What do the screens show for `O=C1CCc2cc(S(=O)(=O)Nc3ccc(F)c(Cl)c3)c(F)cc2N1`?
FH mod: 3.7%

How did Cc1c2cnn(-c3ccccc3)c(=O)c2c(C)n1CC(=O)N1CCN(c2ccc(F)cc2)CC1 do in these assays?
B2AR arrestin ag: inactive; GPR32 ag: -0.5; GALC G270D act: inactive; GALK inhibitor: -0.3%; PTAP-TSG101 blk: inactive; FH mod: -5.9%

How did Cc1nnsc1C(=O)Nc1ccc(-n2nc(C(F)(F)F)cc2C(F)(F)F)cc1 do in these assays?
FH mod: -16.4%

What do the screens show for `CC1=CC(=O)C[C@H]2[C@@H]1CC[C@@H](C)[C@]21CO[C@H](c2ccoc2)C1=O`?
FH mod: 0.6%[53.3 µM]

Screening results as filed in PubChem BioAssay.
